# ± gives the standard deviation of the averaged measurements. Targets with the largest changes are over-represented here; the source holds about 5,400 in all.
# Compound: Nc1nc2c(ncn2[C@@H]2O[C@H](COP(=O)(O)OP(=O)(O)OP(=O)(O)O)[C@@H](O)[C@H]2O)c(=O)[nH]1 [guanosine triphosphate]
# Assay: NP40-soluble protein abundance relative to vehicle (solubility fold change) (ratio); higher = more soluble protein in presence of GTP
# Outline: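 Across three independent experiments, values are fold changes against the detergent-processed vehicle for each replicate, based on vsn-normalised intensities. The samples were Jurkat crude lysate treated with eight concentrations (0.1 to 10 mM) for 10 min at room temperature and then 3 min at 37 °C. Lysate was solubilised with 0.8% NP40 and benzonase, ultracentrifuged, and the supernatant analysed by TMT-labelled LC-MS/MS.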
# Sequence of UniProt Q8TBE9 (Q8TBE9 whole entry): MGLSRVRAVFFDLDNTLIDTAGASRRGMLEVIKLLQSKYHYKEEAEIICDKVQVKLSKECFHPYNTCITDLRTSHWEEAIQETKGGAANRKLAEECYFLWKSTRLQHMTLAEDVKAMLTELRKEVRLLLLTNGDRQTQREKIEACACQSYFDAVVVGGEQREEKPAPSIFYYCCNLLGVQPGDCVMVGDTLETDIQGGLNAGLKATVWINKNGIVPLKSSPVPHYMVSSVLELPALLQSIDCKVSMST
# Sequence of UniProt Q13572 (Q13572 whole entry): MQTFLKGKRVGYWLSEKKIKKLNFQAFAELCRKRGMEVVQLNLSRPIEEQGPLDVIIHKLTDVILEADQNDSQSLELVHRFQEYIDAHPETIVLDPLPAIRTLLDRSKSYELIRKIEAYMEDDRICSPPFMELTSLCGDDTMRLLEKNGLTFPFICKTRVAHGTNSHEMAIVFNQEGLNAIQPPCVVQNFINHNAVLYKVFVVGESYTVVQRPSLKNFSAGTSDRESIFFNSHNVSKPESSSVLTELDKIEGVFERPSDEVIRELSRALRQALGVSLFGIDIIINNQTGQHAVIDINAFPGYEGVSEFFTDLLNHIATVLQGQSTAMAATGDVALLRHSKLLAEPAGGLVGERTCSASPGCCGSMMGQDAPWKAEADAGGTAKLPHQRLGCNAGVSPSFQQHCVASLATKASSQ
# Sequence of UniProt Q8N3X1 (Q8N3X1 whole entry): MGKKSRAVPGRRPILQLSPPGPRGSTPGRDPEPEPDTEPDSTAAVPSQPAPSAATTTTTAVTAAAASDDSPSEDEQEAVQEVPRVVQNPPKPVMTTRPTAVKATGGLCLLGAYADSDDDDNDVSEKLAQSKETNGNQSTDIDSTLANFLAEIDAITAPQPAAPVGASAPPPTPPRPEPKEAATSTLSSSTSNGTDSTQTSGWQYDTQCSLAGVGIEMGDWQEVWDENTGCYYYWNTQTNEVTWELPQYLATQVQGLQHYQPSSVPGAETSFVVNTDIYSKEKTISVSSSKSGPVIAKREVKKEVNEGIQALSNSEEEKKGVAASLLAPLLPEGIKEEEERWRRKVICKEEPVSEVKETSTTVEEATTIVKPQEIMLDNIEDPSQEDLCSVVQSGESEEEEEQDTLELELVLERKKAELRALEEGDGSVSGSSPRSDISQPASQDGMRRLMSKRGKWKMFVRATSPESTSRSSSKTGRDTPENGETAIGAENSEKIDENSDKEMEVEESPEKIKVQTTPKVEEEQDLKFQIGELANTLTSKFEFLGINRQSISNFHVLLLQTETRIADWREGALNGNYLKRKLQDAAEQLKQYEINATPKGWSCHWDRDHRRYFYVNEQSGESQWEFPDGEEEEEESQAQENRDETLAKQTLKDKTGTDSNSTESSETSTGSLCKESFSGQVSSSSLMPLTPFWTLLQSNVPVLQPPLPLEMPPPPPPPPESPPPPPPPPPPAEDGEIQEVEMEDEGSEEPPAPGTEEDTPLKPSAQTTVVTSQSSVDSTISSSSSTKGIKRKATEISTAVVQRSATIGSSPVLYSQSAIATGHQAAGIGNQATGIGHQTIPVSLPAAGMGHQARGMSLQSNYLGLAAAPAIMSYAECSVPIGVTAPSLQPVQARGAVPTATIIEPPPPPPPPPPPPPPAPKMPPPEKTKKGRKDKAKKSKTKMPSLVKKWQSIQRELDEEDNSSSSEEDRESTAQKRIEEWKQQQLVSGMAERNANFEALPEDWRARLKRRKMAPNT
# Sequence of UniProt Q8IXB1 (Q8IXB1 whole entry): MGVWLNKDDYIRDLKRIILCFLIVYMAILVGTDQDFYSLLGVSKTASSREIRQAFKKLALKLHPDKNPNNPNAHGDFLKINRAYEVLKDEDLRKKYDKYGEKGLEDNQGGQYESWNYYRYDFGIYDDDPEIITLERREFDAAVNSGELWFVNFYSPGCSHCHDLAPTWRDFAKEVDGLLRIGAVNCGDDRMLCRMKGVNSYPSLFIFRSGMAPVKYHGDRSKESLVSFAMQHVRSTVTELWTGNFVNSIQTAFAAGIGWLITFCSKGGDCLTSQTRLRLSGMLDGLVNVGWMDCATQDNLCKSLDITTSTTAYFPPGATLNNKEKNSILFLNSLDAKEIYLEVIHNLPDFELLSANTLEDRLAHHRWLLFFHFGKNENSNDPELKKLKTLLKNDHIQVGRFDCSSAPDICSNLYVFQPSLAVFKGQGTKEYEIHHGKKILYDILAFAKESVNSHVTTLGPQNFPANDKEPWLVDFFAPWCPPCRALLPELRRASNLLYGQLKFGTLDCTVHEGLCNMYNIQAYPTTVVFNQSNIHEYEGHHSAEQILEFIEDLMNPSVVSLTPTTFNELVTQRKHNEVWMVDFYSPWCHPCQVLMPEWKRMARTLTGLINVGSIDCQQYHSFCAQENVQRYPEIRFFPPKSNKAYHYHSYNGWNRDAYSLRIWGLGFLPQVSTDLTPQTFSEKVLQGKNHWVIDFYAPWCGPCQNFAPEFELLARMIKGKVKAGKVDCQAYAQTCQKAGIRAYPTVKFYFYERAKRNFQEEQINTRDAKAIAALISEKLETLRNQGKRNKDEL
# Sequence of UniProt Q86U44 (Q86U44 whole entry): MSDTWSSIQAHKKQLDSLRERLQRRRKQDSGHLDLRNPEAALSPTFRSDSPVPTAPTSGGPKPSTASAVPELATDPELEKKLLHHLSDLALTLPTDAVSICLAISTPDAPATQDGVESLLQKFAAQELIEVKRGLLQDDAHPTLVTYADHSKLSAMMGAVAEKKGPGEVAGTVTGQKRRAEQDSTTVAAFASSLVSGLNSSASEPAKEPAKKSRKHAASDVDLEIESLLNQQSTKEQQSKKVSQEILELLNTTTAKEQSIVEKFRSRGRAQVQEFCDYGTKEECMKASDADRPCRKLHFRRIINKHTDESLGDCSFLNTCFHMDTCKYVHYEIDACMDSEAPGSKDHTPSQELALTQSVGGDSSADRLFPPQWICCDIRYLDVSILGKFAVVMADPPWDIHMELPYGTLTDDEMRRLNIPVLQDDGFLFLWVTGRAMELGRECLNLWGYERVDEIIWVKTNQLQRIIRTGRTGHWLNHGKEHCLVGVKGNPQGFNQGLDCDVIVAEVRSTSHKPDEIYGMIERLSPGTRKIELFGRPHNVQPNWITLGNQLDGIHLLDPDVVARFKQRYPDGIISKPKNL
# Sequence of UniProt Q92696 (Q92696 whole entry): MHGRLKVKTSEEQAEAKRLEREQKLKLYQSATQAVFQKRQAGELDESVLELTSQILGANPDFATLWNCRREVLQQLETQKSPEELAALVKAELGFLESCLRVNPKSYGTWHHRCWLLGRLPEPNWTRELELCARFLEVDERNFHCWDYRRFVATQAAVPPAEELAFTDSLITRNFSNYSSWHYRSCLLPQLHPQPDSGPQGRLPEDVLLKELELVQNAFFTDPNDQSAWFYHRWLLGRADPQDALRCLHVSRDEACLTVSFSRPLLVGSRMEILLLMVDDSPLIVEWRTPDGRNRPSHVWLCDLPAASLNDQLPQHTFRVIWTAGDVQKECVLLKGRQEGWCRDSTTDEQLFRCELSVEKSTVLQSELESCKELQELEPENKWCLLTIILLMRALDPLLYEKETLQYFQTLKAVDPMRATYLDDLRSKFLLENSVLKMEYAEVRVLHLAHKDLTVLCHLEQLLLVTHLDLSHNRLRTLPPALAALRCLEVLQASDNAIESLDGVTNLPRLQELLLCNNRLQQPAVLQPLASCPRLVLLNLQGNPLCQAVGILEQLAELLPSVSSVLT
# Sequence of UniProt P84090 (P84090 whole entry, looked up): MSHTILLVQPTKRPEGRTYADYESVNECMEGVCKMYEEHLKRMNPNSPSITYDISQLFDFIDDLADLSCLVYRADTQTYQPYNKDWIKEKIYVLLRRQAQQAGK
# Sequence of UniProt Q8WUX9 (Q8WUX9 whole entry): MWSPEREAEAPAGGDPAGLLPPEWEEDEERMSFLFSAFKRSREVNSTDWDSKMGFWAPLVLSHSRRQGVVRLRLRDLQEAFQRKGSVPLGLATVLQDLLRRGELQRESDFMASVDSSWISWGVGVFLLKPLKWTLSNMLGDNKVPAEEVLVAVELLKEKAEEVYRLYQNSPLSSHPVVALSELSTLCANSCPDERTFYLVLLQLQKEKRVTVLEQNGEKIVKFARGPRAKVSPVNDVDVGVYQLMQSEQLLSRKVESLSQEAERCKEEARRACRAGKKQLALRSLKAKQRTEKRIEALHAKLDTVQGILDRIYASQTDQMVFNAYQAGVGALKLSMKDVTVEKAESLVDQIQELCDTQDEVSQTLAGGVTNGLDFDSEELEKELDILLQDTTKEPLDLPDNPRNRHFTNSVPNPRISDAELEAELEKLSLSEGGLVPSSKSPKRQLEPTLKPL
# Sequence of UniProt P61981 (P61981 whole entry): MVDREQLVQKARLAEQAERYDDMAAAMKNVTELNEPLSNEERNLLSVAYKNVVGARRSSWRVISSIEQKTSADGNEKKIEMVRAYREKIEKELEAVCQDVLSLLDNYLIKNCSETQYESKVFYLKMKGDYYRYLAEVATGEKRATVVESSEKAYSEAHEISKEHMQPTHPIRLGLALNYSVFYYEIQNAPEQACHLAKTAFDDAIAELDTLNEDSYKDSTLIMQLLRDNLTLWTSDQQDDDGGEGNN
# Sequence of UniProt P61006 (P61006 whole entry): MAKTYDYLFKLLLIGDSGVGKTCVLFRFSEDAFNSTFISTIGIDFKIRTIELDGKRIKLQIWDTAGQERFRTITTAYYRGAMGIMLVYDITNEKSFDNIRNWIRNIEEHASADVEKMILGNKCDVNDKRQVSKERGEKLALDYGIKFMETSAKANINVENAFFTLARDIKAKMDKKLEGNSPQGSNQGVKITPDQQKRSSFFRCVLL
# Sequence of UniProt Q16864 (Q16864 whole entry): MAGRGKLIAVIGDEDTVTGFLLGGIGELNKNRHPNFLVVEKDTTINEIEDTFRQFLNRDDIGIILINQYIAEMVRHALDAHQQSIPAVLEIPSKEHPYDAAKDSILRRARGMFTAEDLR
# Sequence of UniProt Q8WUR7 (Q8WUR7 whole entry): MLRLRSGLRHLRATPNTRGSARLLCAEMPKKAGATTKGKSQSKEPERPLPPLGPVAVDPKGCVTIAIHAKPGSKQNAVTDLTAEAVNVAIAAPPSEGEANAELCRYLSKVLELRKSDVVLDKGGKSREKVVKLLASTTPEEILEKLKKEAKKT
Target,NP40-soluble protein abundance (concentration: 0.1mM),NP40-soluble protein abundance (concentration: 0.5mM),NP40-soluble protein abundance (concentration: 1mM),NP40-soluble protein abundance (concentration: 2mM),NP40-soluble protein abundance (concentration: 4mM),NP40-soluble protein abundance (concentration: 6mM),NP40-soluble protein abundance (concentration: 8mM),NP40-soluble protein abundance (concentration: 10mM)
ANKRD11 (UniProt Q6UB99),1.01 ± 0.024,1.01 ± 0.092,1.1 ± 0.027,1.1 ± 0.06,1.1 ± 0.041,1.08 ± 0.042,1.18 ± 0.073,1.17 ± 0.073
NANP (UniProt Q8TBE9),1.07 ± 0.15,0.981 ± 0.11,0.954 ± 0.14,0.982 ± 0.16,0.904 ± 0.12,0.877 ± 0.14,0.891 ± 0.2,0.861 ± 0.15
EXOSC7 (UniProt Q15024),1.09 ± 0.084,1.01 ± 0.071,1.06 ± 0.086,1.11 ± 0.12,1.26 ± 0.13,1.17 ± 0.12,1.22 ± 0.077,1.18 ± 0.061
UniProt Q6WKZ4|Q6WKZ4-3,1.02 ± 0.049,0.951 ± 0.044,0.946 ± 0.05,0.921 ± 0.056,0.933 ± 0.058,0.901 ± 0.022,0.943 ± 0.057,0.89 ± 0.038
UniProt Q8IXB1|Q8IXB1-2,1.17 ± 0.21,1.06 ± 0.11,1.08 ± 0.1,1.17 ± 0.15,1.1 ± 0.11,1.11 ± 0.16,1.1 ± 0.11,1.06 ± 0.084
RABGGTA (UniProt Q92696),1.04 ± 0.026,1.04 ± 0.075,0.896 ± 0.022,0.916 ± 0.068,0.91 ± 0.037,0.889 ± 0.032,0.847 ± 0.037,0.849 ± 0.07
UniProt Q13325|Q13325-2,1.06 ± 0.044,1.05 ± 0.061,0.989 ± 0.057,0.978 ± 0.05,0.952 ± 0.086,0.927 ± 0.049,0.906 ± 0.077,0.888 ± 0.13
UniProt Q8IX12|Q8IX12-2,0.993 ± 0.042,0.985 ± 0.027,1.004 ± 0.0041,0.996 ± 0.03,1.08 ± 0.056,1.12 ± 0.06,1.17 ± 0.077,1.14 ± 0.059
CHMP7 (UniProt Q8WUX9),0.945 ± 0.058,0.935 ± 0.087,0.973 ± 0.085,0.92 ± 0.11,0.884 ± 0.074,0.9 ± 0.045,0.912 ± 0.1,0.889 ± 0.084
SLC44A1 (UniProt Q8WWI5),0.943 ± 0.066,0.931 ± 0.078,0.926 ± 0.061,0.894 ± 0.093,0.934 ± 0.07,0.879 ± 0.1,0.899 ± 0.1,0.938 ± 0.08
P86790|P86791 (UniProt P86791+P86790),1.06 ± 0.015,1.06 ± 0.072,1.03 ± 0.063,0.99 ± 0.038,1.01 ± 0.068,0.948 ± 0.038,0.943 ± 0.029,0.924 ± 0.0097
UniProt Q13303-2,1.05 ± 0.045,1.06 ± 0.11,0.954 ± 0.086,1 ± 0.14,0.984 ± 0.11,0.973 ± 0.14,0.898 ± 0.024,0.904 ± 0.043
RAB8A (UniProt P61006),0.928 ± 0.03,0.95 ± 0.039,0.903 ± 0.041,0.849 ± 0.068,0.812 ± 0.064,0.858 ± 0.085,0.828 ± 0.046,0.81 ± 0.075
SMC5 (UniProt Q8IY18),1.026 ± 0.0089,1.06 ± 0.036,1.03 ± 0.025,1.02 ± 0.03,1.009 ± 0.0054,1.04 ± 0.019,1.05 ± 0.031,1.03 ± 0.021
KPNB1 (UniProt Q14974),0.986 ± 0.053,0.988 ± 0.03,1.01 ± 0.035,0.989 ± 0.037,1.01 ± 0.041,0.993 ± 0.033,1 ± 0.033,0.992 ± 0.028
UniProt Q16864|Q16864-2,0.906 ± 0.02,0.931 ± 0.05,1.032 ± 0.01,1.04 ± 0.067,0.999 ± 0.061,1.02 ± 0.034,0.992 ± 0.073,1.02 ± 0.027
UniProt Q13085|A0A087X126,1.09 ± 0.08,1.09 ± 0.11,1.03 ± 0.088,1.07 ± 0.14,1.05 ± 0.11,1.04 ± 0.097,0.975 ± 0.072,0.956 ± 0.056
UniProt Q86Y37|Q86Y37-4,0.963 ± 0.063,0.923 ± 0.074,0.9527 ± 0.0029,0.9274 ± 0.0067,0.907 ± 0.091,0.905 ± 0.048,0.87 ± 0.057,0.889 ± 0.054
METTL3 (UniProt Q86U44),0.967 ± 0.058,1.01 ± 0.061,0.969 ± 0.062,0.948 ± 0.076,0.911 ± 0.06,0.932 ± 0.058,0.92 ± 0.085,0.931 ± 0.063
UniProt P84090,1.06 ± 0.1,1.02 ± 0.06,1.26 ± 0.18,1.34 ± 0.11,1.42 ± 0.16,1.54 ± 0.1,1.65 ± 0.14,1.95 ± 0.38
UniProt Q2TB10|A0A087WXB4,1.04 ± 0.1,1.15 ± 0.14,1.15 ± 0.12,1.36 ± 0.28,1.68 ± 0.48,1.9 ± 0.44,2.04 ± 0.64,2.54 ± 1.1
ASCC3 (UniProt Q8N3C0),1 ± 0.066,1.09 ± 0.026,1.06 ± 0.032,1.16 ± 0.091,1.32 ± 0.17,1.38 ± 0.22,1.53 ± 0.26,1.73 ± 0.27
UniProt P61981,0.845 ± 0.11,0.811 ± 0.067,1.01 ± 0.14,0.987 ± 0.076,0.942 ± 0.075,0.968 ± 0.12,0.912 ± 0.15,1.05 ± 0.16
UniProt Q14156|Q14156-3,1.13 ± 0.049,1.105 ± 0.011,1.09 ± 0.11,1.1 ± 0.021,1.21 ± 0.11,1.1 ± 0.16,1.0338 ± 0.00078,1.01 ± 0.013
ITPK1 (UniProt Q13572),0.997 ± 0.085,0.965 ± 0.064,0.904 ± 0.095,0.981 ± 0.077,0.981 ± 0.15,0.943 ± 0.18,0.924 ± 0.13,0.953 ± 0.09
DDX51 (UniProt Q8N8A6),1.07 ± 0.15,1.11 ± 0.05,1.2 ± 0.08,1.35 ± 0.09,1.64 ± 0.085,1.86 ± 0.21,2.05 ± 0.24,2.1 ± 0.15
C15orf40 (UniProt Q8WUR7),1.02 ± 0.1,1.02 ± 0.084,1.03 ± 0.034,1.05 ± 0.12,1.04 ± 0.13,1.01 ± 0.097,1.11 ± 0.061,1.17 ± 0.12
UniProt Q8N3X1|Q8N3X1-2,1.05 ± 0.043,1.01 ± 0.076,1.09 ± 0.022,1.27 ± 0.017,1.39 ± 0.024,1.64 ± 0.031,1.77 ± 0.15,2.04 ± 0.24
UniProt Q12802|Q12802-2|Q12802-4,0.99 ± 0.12,1.01 ± 0.092,1.01 ± 0.099,1 ± 0.12,0.977 ± 0.11,1.04 ± 0.11,1.02 ± 0.1,1.02 ± 0.084

# From the supplement of paper PMC6411743
